“And” between values parts separate entries of the source, which are not always exact repeats. Equal entries are not always repeated. Results filed as inconclusive are left out. More than one record can exist for a structure, and the calls need not agree. A number with no mark means an inactive call. The source made the active and inactive calls. Calls come from the whole dose curve; as a rule, active = well fitted activation curve with a large enough effect; inconclusive = small, poorly fitted or top-dose-only effect; inactive = flat fitted curve, though single readings scatter.
test: qHTS assay for environmental chemicals that activate the Aryl hydrocarbon Receptor (AhR) signaling pathway (AID 651777); conditions: 1A2-DRE human hepatoma cells, luciferase, 24 h; activation: stronger effect = higher value; note: nearly all actives have a fitted effect of over 15% in size; for activation: % of control where 0% means no effect
From the text: National Center for Advancing Translational Sciences [NCATS]
NIH Chemical Genomics Center [NCGC]
U.S. Environmental Protection Agency [EPA]
National Institutes of Environmental Health Sciences [NIEHS]
National Toxicology Program [NTP]
The Aryl hydrocarbon Receptor (AhR) plays a critical role in the development of cancer or neoplasm and its formation is most likely due to genetic mutations and the influence of environment. Exposure to environmental pollutants such as polycyclic aromatic hydrocarbons (PAH), their halogenated derivatives and heterocyclic amines causes the induction of phase I and II enzymes. The transcriptional activation of CYP1A2 is directly regulated by AhR.
A cell based assay (1A2-DRE cells, developed by Puracyp, Inc., CA) was used to assess the activation of AhR. Human hepatoma cells were stably transfected with the dioxin response element (DRE) and CYP1A2 promoter fused to a luciferase gene. Increased luciferase activity can be used to identify the compounds that cause the induction of CYP1A2 and AhR activation.
1,200 cells in 5 uL/well were dispensed into white wall/solid bottom 1536-well plates using a Multidrop Combi (Thermo Scientific) dispenser. Following transfer of 23 nL compound or DMSO vehicle by a pin tool, the plates were incubated 24 hr at 37 C and 5% CO2. 5 ul One-Glo (Promega) was then added to each well and following 30 min incubation at room temperature, luciferase activity was quantified on a ViewLux CCD-based plate reader.
Potency is the fitted concentration of half-maximal effect.

| Structure (SMILES) | activation | Potency |
| --- | --- | --- |
| c1cnc2c(c1)ccc1cccnc12 | 2.54% | – |
| O=C(O)c1cc(O)c(O)c(O)c1 | -0.689% | – |
| c1ccc2sc(SSc3nc4ccccc4s3)nc2c1 | -0.44% and 3.22% | – |
| C=CCCCCCCCCC(=O)O | 1.9% | – |
| CC1(C)S[C@@H]2[C@H](NC(=O)[C@H](N)c3ccccc3)C(=O)N2[C@H]1C(=O)O | 0.371% | – |
| CN(C)CCC(c1ccc(Cl)cc1)c1ccccn1 (stereo not drawn) | -0.109% | – |
| CN1[C@@H]2CC[C@H]1CC(OC(=O)C(CO)c1ccccc1)C2 (stereo partly drawn) | -1.81% | – |
| Nc1ccc(O)c(C(=O)O)c1 | 0.023% and -1.58% | – |
| CN(C)c1ccc(N=NS(=O)(=O)O)cc1 | 10.4% | 70.8 µM (active) |
| CC(C)NCC(O)COc1cccc2ccccc12 (stereo not drawn) | 1.27% and 9.4% | – |
| Nc1ccc(O)c([N+](=O)[O-])c1 | 4.17% and 0.649% | – |
| CCCCCCCCCCCCCCCCCC(=O)O | 0.0234% and 0.947% and 1.53% | – |
| NCCO | -0.695% | – |
| CN1CCC[C@H]1c1cccnc1 | 0.841% and 0.227% | – |
| CCCOC(=O)c1ccc(O)cc1 | 3.41% and 2.32% | – |
| Nc1nc2ccc([N+](=O)[O-])cc2s1 | 8.89% | – |
| O=c1cc(-c2ccccc2)oc2ccccc12 | – | 50.1 µM (active) and 44.7 µM (active) |
| O=C(Nc1ccccc1)c1cc([N+](=O)[O-])ccc1Cl | – | 14.1 µM (active) |
| Nc1cc(-c2ccncc2)c[nH]c1=O | -0.684% | – |
| Nc1ccc([N+](=O)[O-])cc1O | 7.01% | – |
| CC(C)OC(=O)c1cc(C(=O)OC(C)C)cc([N+](=O)[O-])c1 | 4% | – |
| N=C1N=C(N)c2cc3ccccc3cc21 | 12.9% | – |
| C#C[C@]1(O)CC[C@H]2[C@@H]3CCc4cc(O)ccc4[C@H]3CC[C@@]21C | -0.528% and -0.741% | – |
| COc1cc(CNC(=O)CCCC/C=C/C(C)C)ccc1O | -0.69% and 1.8% | – |
| O=C(O)[C@H](O)[C@@H](O)[C@H](O)[C@H](O)CO | -0.169% | – |
| O=C1CN(/N=C/c2ccc([N+](=O)[O-])o2)C(=O)N1 | 4.15% | – |
| O=C(O)c1ccccc1Nc1cccc(C(F)(F)F)c1 | 0.429% | – |

From PubChem BioAssay (NCATS)
